In the supplement of paper PMC9262897, “Low-cost anti-mycobacterial drug discovery using engineered E. coli” (Nature Communications, 2022) one finds growth data, which are given here for 6 compounds.

Structures can show the parent of a compound that is named as a salt. ± gives the standard deviation of the averaged measurements.

What all share (experiment): growth (OD600 after 10 h); higher = more growth (less inhibition)
Assay [1] concerns E. coli TESEC Alr+ wild-type control. The conditions noted are these: compound 0.1 mM; raw OD600 reference: median of DMSO wells 0.241, cell-free background 0.041. The procedure:
(§1)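 TESEC Mtb Alr E. coli, or the Alr+ wild-type control, in 384-well plates with Prestwick library compounds at 0.1 mM and 1% DMSO, across arabinose induction levels of 1E3 to 1E7 nM. Growth is read as OD600 after 10 h at 37 °C in triplicate biological replicates.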

In assay [2] the test system is E. coli TESEC Mtb Alr. To be noted: compound 0.1 mM. How it is done:
as §1

The next assay relates to E. coli TESEC Mtb Asd. To be noted: compound 0.1 mM. The procedure: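 TESEC E. coli strains in which the native enzyme is deleted and replaced by arabinose-inducible Mtb Asd, DapB, CysH or TrpD, each grown in its selective medium. Strains were screened against the Prestwick library at 0.1 mM and 1% DMSO in 384-well format at low and high arabinose induction. Growth is read as OD600 after 10 h in triplicate.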

The subject of assay [3] is E. coli TESEC Alr+ wild-type control. To be noted: compound 0.1 mM; raw OD600 reference: median of DMSO wells 0.49, cell-free background 0.052. The procedure:
(§2)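 TESEC Mtb Alr E. coli (ΔaraC ΔtolC ΔentC Δalr ΔdadX, arabinose-inducible Mtb Alr) or the Alr+ wild-type control strain, grown in defined M9-fructose medium without D-alanine in 96-well plates with Prestwick library compounds at 0.1 mM and 1% DMSO. Low Alr induction is 0.1 µM arabinose and high induction is 10 mM arabinose.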

Assay [4] relates to E. coli TESEC Mtb Alr. The conditions noted are these: compound 0.1 mM. How it is done:
as §2
The source holds these as a separate data set.

Where [5] appears, read: arabinose 1000 nM, raw OD600 reference: median of DMSO wells 0.294, cell-free background 0.041.
[6] abbreviates: arabinose 10000 nM, raw OD600 reference: median of DMSO wells 0.264, cell-free background 0.041.
Setting [7] is: arabinose 100000 nM, raw OD600 reference: median of DMSO wells 0.201, cell-free background 0.041.
Where [8] appears, read: arabinose 1000000 nM, raw OD600 reference: median of DMSO wells 0.193, cell-free background 0.041.
The mark [9] stands for this setting: arabinose 10000000 nM, raw OD600 reference: median of DMSO wells 0.146, cell-free background 0.041.
[10] abbreviates: arabinose induction (level): High, raw OD600 reference: median of DMSO wells 0.331, cell-free background 0.041.
Where [11] appears, read: arabinose induction (level): Low, raw OD600 reference: median of DMSO wells 0.417, cell-free background 0.041.
Setting [12] is: arabinose 100 nM, raw OD600 reference: median of DMSO wells 0.413, cell-free background 0.052.
[13] abbreviates: arabinose 10000000 nM, raw OD600 reference: median of DMSO wells […], cell-free background 0.052.

Regarding `Oc1ncnc2[nH]ncc12` [Allopurinol], the growth in assay [1] turned out to be 0.234 ± 0.0068; with E. coli TESEC Mtb Alr [2] (setting [5]) it was 0.283 ± 0.013; in the assay with E. coli TESEC Mtb Alr [2] (setting [6]), 0.241 ± 0.0057; with E. coli TESEC Mtb Alr [2] (setting [7]) it was 0.189 ± 0.019; in the assay on E. coli TESEC Mtb Alr [2] (setting [8]), 0.172 ± 0.0073; in the assay with E. coli TESEC Mtb Alr [2] (setting [9]) it was 0.141 ± 0.0016. Also, the growth was 0.449 ± 0.032 with E. coli TESEC Mtb Asd (setting [10]); 0.435 ± 0.038 with E. coli TESEC Mtb Asd (setting [11]); 0.53 ± 0.078 in assay [3]; 0.41 ± 0.013 in the assay on E. coli TESEC Mtb Alr [4] (setting [12]); 0.34 ± 0.015 in the assay on E. coli TESEC Mtb Alr [4] (setting [13]).

Turning to `O=C1NCC2(CCN(CCc3ccccc3)CC2)O1` [Fenspiride hydrochloride], the growth in assay [1] stood at 0.248 ± 0.0052; in the assay on E. coli TESEC Mtb Alr [2] (setting [5]), 0.288 ± 0.013; with E. coli TESEC Mtb Alr [2] (setting [6]) it was 0.27 ± 0.0043; in the assay with E. coli TESEC Mtb Alr [2] (setting [7]), 0.199 ± 0.0053; in the assay with E. coli TESEC Mtb Alr [2] (setting [8]) it was 0.185 ± 0.0044; in the assay with E. coli TESEC Mtb Alr [2] (setting [9]), 0.148 ± 0.0017. In addition, the growth came to 0.366 ± 0.098 in the assay on E. coli TESEC Mtb Asd (setting [10]); 0.45 ± 0.025 in the assay with E. coli TESEC Mtb Asd (setting [11]); 0.487 ± 0.054 in assay [3]; 0.415 ± 0.0097 with E. coli TESEC Mtb Alr [4] (setting [12]); 0.336 ± 0.0092 in the assay on E. coli TESEC Mtb Alr [4] (setting [13]).

With `CNCC[C@@H](Oc1cccc2ccccc12)c1cccs1` [(R)-Duloxetine hydrochloride], the growth was 0.11 ± 0.038 in assay [1]; 0.0692 ± 0.004 in the assay on E. coli TESEC Mtb Alr [2] (setting [5]); 0.04907 ± 0.00032 in the assay with E. coli TESEC Mtb Alr [2] (setting [6]); 0.0556 ± 0.002 in the assay on E. coli TESEC Mtb Alr [2] (setting [7]); 0.0447 ± 0.0038 with E. coli TESEC Mtb Alr [2] (setting [8]); 0.0466 ± 0.0019 in the assay with E. coli TESEC Mtb Alr [2] (setting [9]). Also, the growth is 0.106 ± 0.066 in the assay with E. coli TESEC Mtb Asd (setting [10]); 0.0934 ± 0.04 in the assay on E. coli TESEC Mtb Asd (setting [11]); 0.503 ± 0.049 in assay [3]; 0.4098 ± 0.0032 with E. coli TESEC Mtb Alr [4] (setting [12]); 0.272 ± 0.011 with E. coli TESEC Mtb Alr [4] (setting [13]).

For the compound `CN1CCCCC1CCN1c2ccccc2Sc2ccc([S+](C)[O-])cc21` (stereo unspecified) [Mesoridazine besylate], the growth in assay [1] turned out to be 0.169 ± 0.0023; with E. coli TESEC Mtb Alr [2] (setting [5]) it was 0.24 ± 0.012; with E. coli TESEC Mtb Alr [2] (setting [6]), 0.266 ± 0.0092; with E. coli TESEC Mtb Alr [2] (setting [7]), 0.225 ± 0.032; with E. coli TESEC Mtb Alr [2] (setting [8]), 0.131 ± 0.0058; in the assay with E. coli TESEC Mtb Alr [2] (setting [9]), 0.149 ± 0.005. For the same compound, the growth in the assay with E. coli TESEC Mtb Asd (setting [10]) was determined as 0.204 ± 0.023; with E. coli TESEC Mtb Asd (setting [11]), 0.339 ± 0.091; in assay [3], 0.568 ± 0.023; in the assay with E. coli TESEC Mtb Alr [4] (setting [12]) it was 0.403 ± 0.0065; in the assay on E. coli TESEC Mtb Alr [4] (setting [13]) it was 0.3 ± 0.02.

With `CC(C)Oc1ccc2c(=O)c(-c3ccccc3)coc2c1` [Ipriflavone], the growth in assay [1] amounted to 0.196 ± 0.0047; with E. coli TESEC Mtb Alr [2] (setting [5]), 0.25 ± 0.018; in the assay with E. coli TESEC Mtb Alr [2] (setting [6]) it was 0.231 ± 0.0093; with E. coli TESEC Mtb Alr [2] (setting [7]) it was 0.186 ± 0.015; in the assay with E. coli TESEC Mtb Alr [2] (setting [8]), 0.117 ± 0.02; with E. coli TESEC Mtb Alr [2] (setting [9]), 0.138 ± 0.0016. Besides, the growth in the assay on E. coli TESEC Mtb Asd (setting [10]) was found to be 0.345 ± 0.098; in the assay with E. coli TESEC Mtb Asd (setting [11]), 0.4 ± 0.021; in assay [3] it was 0.464 ± 0.025; in the assay with E. coli TESEC Mtb Alr [4] (setting [12]), 0.402 ± 0.014; in the assay with E. coli TESEC Mtb Alr [4] (setting [13]), 0.285 ± 0.012.

For the compound `CC[C@H]1OC(=O)[C@H](C)[C@@H](O[C@H]2C[C@@](C)(OC)[C@@H](O)[C@H](C)O2)[C@H](C)[C@@H](O[C@@H]2O[C@H](C)C[C@H](N(C)C)[C@H]2O)[C@](C)(O)C[C@@H](C)CN(C)[C@H](C)[C@@H](O)[C@]1(C)O` [Azithromycin], the growth in assay [1] was 0.04107 ± 0.00015; with E. coli TESEC Mtb Alr [2] (setting [5]) it was 0.0419 ± 0.0015; in the assay with E. coli TESEC Mtb Alr [2] (setting [6]) it was 0.03977 ± 0.00031; in the assay on E. coli TESEC Mtb Alr [2] (setting [7]) it was 0.0416 ± 0.00058; in the assay with E. coli TESEC Mtb Alr [2] (setting [8]), 0.03993 ± 0.00025; in the assay with E. coli TESEC Mtb Alr [2] (setting [9]) it was 0.0413 ± 0.00057. Moreover, the growth in the assay on E. coli TESEC Mtb Asd (setting [10]) was 0.0597 ± 0.003; in the assay on E. coli TESEC Mtb Asd (setting [11]) it was 0.0647 ± 0.0021; in assay [3] it was 0.0526 ± 0.00017; with E. coli TESEC Mtb Alr [4] (setting [12]), 0.05527 ± 0.00032; in the assay with E. coli TESEC Mtb Alr [4] (setting [13]), 0.05133 ± 0.00015.
